Screens deposited in PubChem by several laboratories.
EBV gp42 inh: Epstein-Barr virus gp42 inhibitors, primary screen, biochemical, uHTS, fluorescence polarization. Glycoprotein 42 (Epstein-Barr virus (strain AG876)), Q1HVG2. Fluorescence polarization binding assay, mP read-out. inhibition, % (tested at 21.74 µM). actives 0.42% (n = 220,000). AID 1085, 2008; in the data active = inhibition above about 50%
Target sequence (Q1HVG2 whole entry, looked up): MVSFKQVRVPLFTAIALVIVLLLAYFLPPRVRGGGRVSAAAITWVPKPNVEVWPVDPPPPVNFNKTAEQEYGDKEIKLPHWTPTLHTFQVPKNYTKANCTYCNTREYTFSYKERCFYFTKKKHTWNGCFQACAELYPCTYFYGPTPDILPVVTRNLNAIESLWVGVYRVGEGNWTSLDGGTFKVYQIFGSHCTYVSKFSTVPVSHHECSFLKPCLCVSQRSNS
GLD-1 TGE inh: GLD-1/TGE RNA complex disruptors, primary screen, biochemical, fluorescence polarization; Female germline-specific tumor suppressor gld-1 (Caenorhabditis elegans), Q17339; purified GLD-1 + fluorescein TGE RNA; inhibition, % at 5.96 µM; actives 0.44% (n = 320,000); AID 2280, 2010;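 active = percent inhibition above a per-plate cutoff, the plate mean of test compounds plus 3 SD, cut at about 30% in these data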;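 note: 0% = DMSO wells with GLD-1 and probe and 100% = wells lacking GLD-1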
BCLXL inh: inhibitors of human Bcl-xL, primary screen, biochemical, fluorescence polarization, HTS. inhibition, % at 10.9 µM. actives 0.7% (n = 320,000). GST-Bcl-xL / FITC-Bim BH3 peptide fluorescence polarization. AID 2129, 2009. Bcl-2-like protein 1 (Homo sapiens), Q07817;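 active = inhibition above the mean of all tested compounds plus 3 SD, cutoff set per campaign, cut at about 30% in these data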;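 note: 0% = DMSO wells and 100% = unlabeled Bim-BH3 peptide competitor; inhibitors lower millipolarization by displacing the labeled peptide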
Target sequence (Q07817 whole entry, looked up): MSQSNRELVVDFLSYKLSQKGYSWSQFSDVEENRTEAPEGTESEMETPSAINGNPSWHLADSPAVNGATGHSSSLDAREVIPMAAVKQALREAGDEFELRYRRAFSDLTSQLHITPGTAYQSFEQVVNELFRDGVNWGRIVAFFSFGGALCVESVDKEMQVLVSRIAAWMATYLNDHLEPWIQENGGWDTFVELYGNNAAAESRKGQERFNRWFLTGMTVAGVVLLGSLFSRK
E coli Lon inh: inhibitors of E. coli Lon protease, primary screen, biochemical, fluorescence polarization | inhibition, % at 7.94 µM | AID 602123, 2011 | P0A9M0 | actives 0.42% (n = 360,000) | purified E. coli Lon protease; in the data active = inhibition above about 13%, passing the limit was not always enough;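 note: 0% = enzyme with probe and DMSO and 100% = no enzyme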
MEX-5 binding: MEX-5 zinc finger RNA-binding disruptors – biochemical, C. elegans, fluorescence polarization, MLPCN library, primary screen. Zinc finger protein mex-5 (Caenorhabditis elegans), Q9XUB2. MEX-5/FITC-TCR2 RNA binding; stronger effect = lower value. activity score (negative = inhibition of binding), % at 10 µM. actives 0.38% (n = 300,000). AID 1832, 2009;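 active = inhibition past about -25% in most replicates, and total fluorescence under double the plate's negative control median, limit read from the data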;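 note: 0% = DMSO and -100% = 5 µM competing unlabeled TCR2 RNA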
Active calls of the source: *; ? = inconclusive; / = no result given. Only some compounds are listed: those with a hit (about 1.3% of all), similar ones and a draw of the others.

SMILES | EBV gp42 inh | GLD-1 TGE inh | BCLXL inh | E coli Lon inh | MEX-5 binding
Cn1c(=O)c2[nH]c(N=NN3CCCCC3)nc2n(C)c1=O | / | / | / | -4 | /
CCOc1ccc2sc(NS(=O)(=O)c3ccc(OC)c(OC)c3)nc2c1 | -7 | 9 | 64* | 2 | 0
O=C(Oc1coc(CSc2ncccn2)cc1=O)c1ccccc1[N+](=O)[O-] | -9 | -71 | -61 | 6 | 3
CN1C(=O)c2cccc3c(N(C)C)ccc(c23)C1=O | / | 10 | 75* | -57 | -14
O=C(O)COc1ccc(/C=C/c2nc(-c3ccccc3O)n[nH]2)cc1 | / | 10 | 8 | -14 | -101*
CCOC(=O)[C@H]1[C@H]2COc3ccc(OC)cc3[C@@H]2N2C(=O)CN(Cc3ccc(F)cc3)C(=O)[C@@]12C | / | -3 | 1 | 8 | /
COc1cc(C[C@@H](C)[C@@H](C)Cc2ccc(O)c(OC)c2)ccc1O | / | 11 | / | 2 | /
Cn1nc(C(=O)Nc2ccccc2N2CCCC2)c2ccccc2c1=O | / | 2 | 5 | -9 | 2
CCCc1nc2nc(C)c(NS(=O)(=O)c3ccc(Cl)cc3)c(=O)n2[nH]1 | / | -4 | 9 | 10 | 2
COc1ccc(CCNC(=O)COc2nsnc2N2CCOCC2)cc1OC | 82* | 6 | 5 | -8 | -4
Cc1cn2c(-c3cccnc3)nnc2s1 | -21 | 4 | 1 | -11 | 0
COc1ccc(O)c(C(=O)C2c3ccccc3C(=O)N2c2ccc(C)cc2)c1 (configuration not stated) | -6 | 17 | 31* | -2 | 2
COc1ccc(N2C3=C(CC4=C2CCCC4=O)C(=O)CCC3)cc1 | 19 | 7 | 75* | -3 | -4
O=C1CSC(=S)N1/N=C/c1ccc(O)c(O)c1O | 70* | -5 | 66* | 7 | -88*
CS(=O)(=O)N1Cc2ccccc2CC1C(=O)OCC(=O)NCCc1ccc(S(N)(=O)=O)cc1 (configuration not stated) | / | 8 | / | -8 | /
O=C(COc1ccc2ccc(=O)oc2c1)NCCCn1ccnc1 | / | 3 | 2 | 2 | 1
CN(C)c1ccc(N2C(=O)CSC2=S)cc1 | -11 | 0 | 39* | -2 | 3
Cc1ccc2c(c1)Sc1c(ccc3ccccc13)N2 | -6 | -3 | 67* | 21 | -3
COc1cc(C=C2C(=O)c3ccccc3C2=O)cc(OC)c1OC | 95* | 2 | 11 | -9 | -54*
COc1cc(NC(=O)CSc2nc3ncnc(N)c3[nH]2)c(C(=O)O)cc1OC | / | 2 | 1 | -4 | -31*
Cc1c(C)n(Cc2ccc(F)cc2)c2ccc(C(=O)N3CCN(c4ccccn4)CC3)cc12 | / | 2 | 1 | -5 | 4
CCOc1ccc(S(=O)(=O)Nc2cc(Sc3ncn[nH]3)c3oc(=O)sc3c2)cc1 | -1 | -1 | -3 | / | -34*
COc1ccc2nc(-n3c(O)c(C4=c5ccccc5=NC4=O)[nH]c3=S)sc2c1 | 115* | 2 | 15 | 3 | 0
CC(=O)N(c1cccc(Cl)c1)c1nc(C)cc(C)c1C#N | -13 | 3 | 1 | -5 | -1
COc1ccc(C(=O)NC2(C(F)(F)F)C(=O)N(Cc3ccco3)C3=C2C(=O)CC(C)(C)C3)cc1OC (configuration not stated) | 77* | 1 | 0 | -1 | ?
SMILES | EBV gp42 inh | GLD-1 TGE inh | BCLXL inh | E coli Lon inh | MEX-5 binding
CN(CCc1ccccc1)C(=O)c1ccc(NC(=O)Cc2ccc(NC(=O)C3CCN(C(=O)c4ccccc4)CC3)cc2)cc1 | / | / | / | 1 | /
Cc1nc(S/C(=C/c2ccc(OCc3ccc(C(=O)O)cc3)cc2)C(=O)O)n[nH]1 | 1 | 5 | 4 | 7 | -69*
CC1=C(C#N)c2nc(N)c(C#N)c(C)c2/C1=C\c1ccc(OCC(=O)O)c(Cl)c1 | 11 | 20 | 37* | 0 | -16
O=C1SC(SCc2ccccc2Cl)=N/C1=C\c1ccc(C(=O)O)cc1 | -2 | -2 | 8 | -1 | -41*
CC(C)Cc1ccc(-c2cc3nc(NCCOc4ccccc4)ccn3n2)cc1 | / | / | / | -4 | /
NC(=O)c1snnc1-c1ccccc1 | -14 | 1 | 6 | 2 | -29*
O=C(O)c1ccccc1NS(=O)(=O)c1ccc(NNC(=S)Nc2ccc(OC(F)F)cc2)c([N+](=O)[O-])c1 | 19 | / | / | -4 | -42*
COc1ccc(CCC(=O)Nc2ccc(S(=O)(=O)N3CCCC3)cc2)cc1OC | / | -3 | -1 | -2 | /
O=C(OCCN1C(=O)c2cccc3c(N4CCOCC4)ccc(c23)C1=O)c1ccccc1Cl | 146* | 19 | 25 | -192 | ?
CC(C)C[C@@H](COCc1cccc(Cl)c1)N1CCN(C(=O)c2ccc(C(F)(F)F)cc2)CCC1=O | / | / | / | -7 | /
O=c1[nH]c2cc3c(cc2cc1CN(Cc1cccnc1)Cc1nnnn1Cc1ccco1)OCCO3 | -14 | 6 | 34* | 0 | -3
O=C(CCSCc1ccccc1Cl)NC1CCCCC1 | 0 | -4 | 5 | 4 | 0
Cc1cccc2cc(/C=C3\N=C(c4ccccc4)OC3=O)c(N3CCOCC3)nc12 | 135* | -8 | 2 | 7 | -9
Cc1ccccc1OC(C)C(=O)NCCCN1CCOCC1 (configuration not stated) | / | 2 | 5 | -2 | 1
O=C(N/N=C/c1ccc(Br)cc1)c1ccc(NC(=O)c2ccccc2)cc1 | / | / | / | -6 | /
Cc1ccc(NC(=O)CN2C(=O)c3ccccc3S2(=O)=O)c(C)c1 | / | 4 | 2 | -7 | -1
CCN(CC)c1ccc2c(c1)CCCN2 | -20 | 90* | 105* | / | -8
N#Cc1ccc(S(=O)(=O)N2CCN(C(=O)[C@@H]3CCCN3C(=O)c3cccs3)CC2)cc1 | / | 2 | 2 | -1 | /
COC(=O)/C(C#N)=C/c1ccc(-c2ccc(S(N)(=O)=O)cc2)o1 | -7 | 0 | 1 | -6 | -11
CCN(CC)c1ccc(S(=O)(=O)N2CCOCC2)cc1NC(=O)CSc1n[nH]c(N)n1 | -8 | 0 | -8 | 5 | 2
CCOC(=O)[C@]12CCCC=C1N(Cc1ccc3c(c1)OCO3)C(=O)[C@H](CC(=O)N1CCCC1)C2 | / | / | / | -3 | /
CCn1c(SC(C)C(=O)O)nc2sc3c(c2c1=O)CCC3 (configuration not stated) | 52* | 11 | 11 | -2 | /
CC1CCN(C(=O)c2[nH]cnc2C(=O)Nc2ccon2)CC1 | / | 2 | -1 | -1 | /
COc1cccc(C(=O)NCC2CCN(c3ccc(S(=O)(=O)N4CCOCC4)cc3)CC2)c1 | -15 | -7 | 0 | 0 | -30*
O=c1[nH]n2c(=O)c3c([nH]c2c1N=Nc1cccc(C(F)(F)F)c1)CCCC3 | 5 | 4 | 18 | 2 | -4
CC1Cc2nc(SCC(=O)NCC3CCCO3)n(-c3ccc(F)cc3)c(=O)c2S1 (configuration not stated) | / | 0 | 64* | 5 | -2
O=C(O)c1c2c(nc3ccccc13)/C(=C/c1ccc(O)cc1)CC2 | 1 | 10 | 36* | 2 | -30*
CC(C)CSC1=NSC2=NC(=O)/C(=C\c3coc4ccccc4c3=O)C(=N)N12 | 104* | -195 | 80* | -256 | ?
